We go through 40 compounds from the supplement of paper PMC8975748.

Structures can show the parent of a compound that is named as a salt.

In this assay the test system is Saccharomyces cerevisiae BY4741 SeMeCo community. Briefly: z-score of subpopulation abundance vs DMSO median, subpopulation auxotrophic for UM; higher = larger share of this subpopulation than in DMSO controls. The settings on record: 10 µM; 24 h; SM minimal medium; subpopulation (auxotrophy): UM. As for the experimental part: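 Fluorescent four-plasmid SeMeCo (self-establishing metabolically cooperating S. cerevisiae BY4741 community; plasmids pH-mRuby2, pL-mWasabi, pU-eCFP, pM-TagRFP657) was grown 24 h in minimal SM medium with each Selleck FDA-approved drug at 10 µM in 384-well plates. Cells were fixed and imaged by high-content confocal microscopy. For each auxotrophic subpopulation (and the prototroph), a z-score gives the deviation from the DMSO vehicle-control population median.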
`CCN(CC)CCNC(=O)c1cc(Cl)c(N)cc1OC` [Metoclopramide]: the “z-score of subpopulation abundance” value stood at 1.28.

As to `CC[N+](CC)(CC)CC` [Tetraethylammonium bromide], the “z-score of subpopulation abundance” value was determined as 0.12.

As for `COC(=O)C1=C(C)NC(C)=C(C(=O)OC(C)(C)CN(C)CCC(c2ccccc2)c2ccccc2)C1c1cccc([N+](=O)[O-])c1` (stereo not given) [Lercanidipine hydrochloride], the “z-score of subpopulation abundance” value was -1.34.

`O=C(O)c1cccnc1Nc1cccc(C(F)(F)F)c1` [Niflumic acid]: the “z-score of subpopulation abundance” value was -0.28.

Turning to `Nc1nc2ccc(OC(F)(F)F)cc2s1` [Riluzole], the “z-score of subpopulation abundance” value was -0.42.

On to `CS(=O)(=O)Nc1ccc([N+](=O)[O-])cc1Oc1ccccc1` [Nimesulide], for which the “z-score of subpopulation abundance” value was -0.24.

Consider `CN(C)CCc1c[nH]c2ccc(C[C@H]3COC(=O)N3)cc12` [Zolmitriptan], for which the “z-score of subpopulation abundance” value was -0.65.

For the compound `C[N+]1(C)[C@@H]2CC[C@H]1C[C@@H](OC(=O)C(O)c1ccccc1)C2` (stereo not given in full) [Homatropine Methylbromide], the “z-score of subpopulation abundance” value stood at 0.8.

As to `O=C(CCCN1CC=C(n2c(=O)[nH]c3ccccc32)CC1)c1ccc(F)cc1` [Droperidol], the “z-score of subpopulation abundance” value was found to be 0.62.

Turning to `NC[C@H]1O[C@H](O[C@H]2[C@H](O)[C@@H](O[C@H]3O[C@H](CO)[C@@H](O)[C@H](N)[C@H]3O)[C@H](N)C[C@@H]2N)[C@H](O)[C@@H](O)[C@@H]1O` [Kanamycin sulfate], the “z-score of subpopulation abundance” value is -0.15.

`O=C(O)c1cc(-c2ccc(F)cc2F)ccc1O` [Diflunisal]: the “z-score of subpopulation abundance” value is -3.18.

In the case of `COc1ccc2c3c1O[C@H]1C[C@@H](O)C=C[C@@]31CCN(C)C2` [Galanthamine HBr], the “z-score of subpopulation abundance” value turned out to be 1.03.

Take `O=C1c2cccc3c2[C@H](CCC3)CN1[C@@H]1CN2CCC1CC2` [Palonosetron HCl]: the “z-score of subpopulation abundance” value came out at 0.37.

As to `CCN(CC)CCOC(=O)c1ccc(N)cc1Cl` [Chloroprocaine HCl], the “z-score of subpopulation abundance” value was found to be 0.74.

For the compound `C=CC[N+]1([C@H]2C[C@H]3[C@@H]4CC[C@H]5C[C@H](O)[C@@H](N6CCOCC6)C[C@]5(C)[C@H]4CC[C@]3(C)[C@H]2OC(C)=O)CCCC1` [Rocuronium Bromide], the “z-score of subpopulation abundance” value was -0.71.

On to `CC1=C(C(=O)O)N2C(=O)[C@@H](NC(=O)[C@H](N)c3ccccc3)[C@H]2SC1` [Cephalexin], for which the “z-score of subpopulation abundance” value was -0.17.

Regarding `O=C(CCCN1CCC(O)(c2ccc(Cl)cc2)CC1)c1ccc(F)cc1` [Haloperidol], the “z-score of subpopulation abundance” value was -0.69.

Turning to `CN1CCN(CCCN2c3ccccc3Sc3ccc(Cl)cc32)CC1` [Prochlorperazine dimaleate salt], the “z-score of subpopulation abundance” value turned out to be 0.65.

On to `C[C@@H](c1nc(-c2ccc(C#N)cc2)cs1)[C@](O)(Cn1cncn1)c1cc(F)ccc1F` [Isavuconazole], for which the “z-score of subpopulation abundance” value worked out at 13.4.

Take `Clc1ccc(COC(Cn2ccnc2)c2ccc(Cl)cc2Cl)cc1` (stereo not given) [Econazole]: the “z-score of subpopulation abundance” value amounted to 9.39.

Turning to `CC1(C)S[C@@H]2[C@H](NC(=O)Cc3ccccc3)C(=O)N2[C@H]1C(=O)O.CCN(CC)CCOC(=O)c1ccc(N)cc1` [Penicillin G Procaine], the “z-score of subpopulation abundance” value stood at 0.64.

Take `Cc1c(-c2ccc(O)cc2)n(Cc2ccc(OCCN3CCCCCC3)cc2)c2ccc(O)cc12` [Bazedoxifene HCl]: the “z-score of subpopulation abundance” value was -0.08.

With `CC(=O)OCC(CCn1cnc2cnc(N)nc21)COC(C)=O` [Famciclovir], the “z-score of subpopulation abundance” value was -0.68.

With `CC(C)[C@H](N)C(=O)OCC(CO)OCn1cnc2c(=O)[nH]c(N)nc21` (stereo not given in full) [Valganciclovir HCl], the “z-score of subpopulation abundance” value was -0.83.

Consider `CN1CCc2cc3c(cc2C(=O)Cc2ccc4c(c2C1)OCO4)OCO3` [Protopine], for which the “z-score of subpopulation abundance” value is -0.23.

As to `N[C@@H](CCC(=O)O)C(=O)O` [(S)-Glutamic acid], the “z-score of subpopulation abundance” value is -0.63.

`Fc1ccc(C(c2ccc(F)cc2)N2CCN(C/C=C/c3ccccc3)CC2)cc1` [Flunarizine 2HCl]: the “z-score of subpopulation abundance” value is -0.39.

As to `Cc1cc(-c2ccc(/N=N/c3ccc4c(S(=O)(=O)O)cc(S(=O)(=O)O)c(N)c4c3O)c(C)c2)ccc1/N=N/c1ccc2c(S(=O)(=O)O)cc(S(=O)(=O)O)c(N)c2c1O` [Evans Blue], the “z-score of subpopulation abundance” value was -9.56.

As for `N=C(N)NC(=O)c1nc(Cl)c(N)nc1N` [Amiloride HCl], the “z-score of subpopulation abundance” value is -1.89.

As for `Nc1ccc(S(=O)(=O)Nc2ncccn2)cc1` [Sodium sulfadiazine], the “z-score of subpopulation abundance” value was -0.13.

`CO[C@H]1C[C@@H]2CC[C@@H](C)[C@@](O)(O2)C(=O)C(=O)N2CCCC[C@H]2C(=O)O[C@H]([C@H](C)C[C@@H]2CC[C@@H](OCCO)[C@H](OC)C2)CC(=O)[C@H](C)/C=C(\C)[C@@H](O)[C@@H](OC)C(=O)[C@H](C)C[C@H](C)/C=C/C=C/C=C/1C` [Everolimus (RAD001)]: the “z-score of subpopulation abundance” value amounted to 12.8.

As to `COc1ccc(Cl)cc1C(=O)NCCc1ccc(S(=O)(=O)NC(=O)NC2CCCCC2)cc1` [Glyburide (Glibenclamide)], the “z-score of subpopulation abundance” value was -0.02.

Consider `CCCCC(=O)O[C@H]1CC[C@H]2[C@@H]3CCc4cc(O)ccc4[C@H]3CC[C@]12C` [Estradiol valerate], for which the “z-score of subpopulation abundance” value was determined as 0.

For the compound `CCOc1ccc2nc3cc(N)ccc3c(N)c2c1` [Ethacridine lactate monohydrate], the “z-score of subpopulation abundance” value was -9.56.

Turning to `N#Cc1ccc2[nH]cc(CCCCN3CCN(c4ccc5oc(C(N)=O)cc5c4)CC3)c2c1` [Vilazodone HCl], the “z-score of subpopulation abundance” value was -0.14.

In the case of `N[C@@H](C(=O)N[C@@H]1C(=O)N2C(C(=O)O)=C(Cl)CS[C@H]12)c1ccccc1` [Cefaclor], the “z-score of subpopulation abundance” value stood at 0.24.

As to `CC[C@H](c1ccc(O)cc1)[C@@H](CC)c1ccc(O)cc1` [Hexestrol], the “z-score of subpopulation abundance” value was -0.86.

On to `O=C(O)Cc1ccccc1Nc1c(Cl)cccc1Cl` [Diclofenac Sodium], for which the “z-score of subpopulation abundance” value is -1.45.

For `NCc1ccccc1CC(=O)N[C@@H]1C(=O)N2C(C(=O)O)=C(CSc3nnnn3CC(=O)O)CS[C@H]12` [Ceforanide], the “z-score of subpopulation abundance” value was -0.41.

As to `CONC(=O)Nc1ccc(-c2sc3c(c2CN(C)C)c(=O)n(-c2ccc(OC)nn2)c(=O)n3Cc2c(F)cccc2F)cc1` [Relugolix], the “z-score of subpopulation abundance” value was -0.12.
